Inconclusive results are not listed. Active and inactive are the calls of the source. Unless noted, the call rests on the fitted dose curve; in most records, active means well fitted curve in the direction sought with a large enough effect in the repeat runs; inconclusive means weak or mixed curves; inactive means no such curve, though single readings can be large; an effect the other way counts as inactive or inconclusive.
Experiments:
[1] = qHTS assay to identify small molecule agonists of the hypoxia (HIF-1) signaling pathway - cell viability counter screen (AID 1224844; calls by dose curve; further: nearly all actives have a fitted effect of over 50% in size)
Procedure, shortened: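 CellTiter-Glo luminescence read-out, 30 min RT, taken in the same wells as the beta-lactamase HRE reporter assay; HRE-bla ME-180 cells, 0.5% dialyzed FBS, 17 hr compound treatment at 37C, 5% CO2.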

[2] = qHTS assay to identify small molecule agonists of H2AX (AID 1224845; active means well fitted activation curve with a large enough effect in the signal ratio in the repeat runs, not every such curve was filed as active; the % refers to the signal ratio)
Procedure, shortened: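 Wild-type CHO-K1 cells plated overnight, then exposed 3 hr at 37C to compounds at 15 concentrations (0.76% DMSO). Lysed, then HTRF anti-pH2AX(S139)-cryptate/anti-H2AX-d2 detection after 24 hr at room temperature; emissions 665 and 620 nm.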

[3] = qHTS assay to identify small molecule agonists of the hypoxia (HIF-1) signaling pathway (AID 1224846; active means well fitted activation curve with a large enough effect in the signal ratio in the repeat runs, not every such curve was filed as active; the % refers to the signal ratio)
Procedure, shortened: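 Beta-lactamase FRET read-out (CCF4-AM substrate) from ME-180 cells carrying an HRE-driven bla reporter, after 17 hrs compound exposure at 37C/5% CO2. Cells were seeded at 2,000 per well in 0.5% dialyzed FBS medium and preincubated 5 hrs.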

[4] = qHTS assay to identify small molecule agonists of H2AX - cell viability counter screen (AID 1224847; calls by dose curve; further: top concentration of the series differs between compounds; nearly all actives have a fitted effect of over 30% in size)
Procedure, shortened: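 Compounds tested at 15 concentrations were incubated 3 hr at 37C with wild-type CHO-K1 cells; cellular ATP-based luminescence (CellTiter-Glo) indicated viability.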

[5] = qHTS assay to identify small molecule antagonists of the estrogen related receptor (ERR) signaling pathway from Tox21 library (AID 1224848); further: nearly all actives have a fitted effect of over 50% in size
Procedure, shortened: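 First, 2,000 ERR cells per well were plated and held 6 h at 37 C/5% CO2. Next, compounds in DMSO were pinned in and left 18 h at 37 C. Finally, ONE-Glo was added and luminescence read after 30 min at room temperature.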

[6] = qHTS assay to identify small molecule agonists of the estrogen related receptor (ERR) signaling pathway from Tox21 library (AID 1224849; calls by dose curve; further: nearly all actives have a fitted effect of over 15% in size); conditions: ERR reporter cell line, ONE-Glo luciferase, 18 h; at 92.4 µM (top of the series) unless noted
Procedure, shortened: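 Luminescence readout (ONE-Glo, 30 min RT) after 18 h compound exposure at 37 C of NTP-supplied ERR reporter cells; cells were plated 6 h before compound addition by pin tool.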

[7] = qHTS RealTime-Glo MT Cell Viability Assay in HepG2 cells - 24 hour (AID 1224867); further: nearly all actives have a fitted effect of over 50% in size
Procedure, shortened: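 Tox21 10K library screened in qHTS format on HepG2 cells carrying RealTime-Glo reagents. Compounds were added after a 5 h preincubation, and the luminescent signal from continuous culture was measured repeatedly during 40 h treatment.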

[8] = qHTS RealTime-Glo MT Cell Viability Assay in HEK293 cells - 32 hour (AID 1224868); further: top concentration of the series differs between compounds; nearly all actives have a fitted effect of over 50% in size
Procedure, shortened: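 Luminescence generated by NanoLuc from substrate produced by living HEK293 cells served as the viability signal. Each value reflects the reading at its stated time point during continuous 40 h compound exposure at 37 C.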

[9] = A CellTox Green Cytotoxicity Assay to monitor cytotoxicity in HEK293 cells - 0 hour (AID 1224869); further: nearly all actives have a fitted effect of over 50% in size
Procedure, shortened: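 Read-out: fluorescence of a cell-impermeant cyanine dye staining DNA of dead cells, proportional to cytotoxicity. HEK293, 600 cells/well with reagent, compound (23 nL DMSO) added after 5 h; reads at 0, 8, 16, 24, 32, 40 h.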

[10] = qHTS RealTime-Glo MT Cell Viability Assay in HepG2 cells - 40 hour (AID 1224870); further: nearly all actives have a fitted effect of over 50% in size
Procedure, shortened: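 HepG2 cells mixed with RealTime-Glo MT reagents (NanoLuc plus cell-permeant prosubstrate) were seeded at 600 cells/well, incubated 5 h at 37 C/5% CO2, then pinned with compounds in DMSO; nonlytic luminescence tracked viability during 40 h treatment.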
On the % scale 0 is the no-effect control and ±100 the full control effect.

CCC1(c2ccccc2)C(=O)N(COC)C(=O)N(COC)C1=O
inactive: Potency [1] | outcome [2] | outcome [3] | Potency [4] | Potency [5] | activity change, positive = activation [6] 4.72% [at 42.5 µM] | Potency [7] | Potency [8] | outcome [9] | Potency [10]

CCC1(CC)C(=O)C=CNC1=O
inactive: Potency [1] | outcome [2] | outcome [3] | Potency [4] | Potency [5] | activity change, positive = activation [6] 4.55% [at 42.5 µM] | Potency [7] | Potency [8] | Potency [10]

CCC(C)C(C)(COC(N)=O)COC(N)=O (stereo unspecified)
inactive: Potency [1] | outcome [2] | outcome [3] | Potency [4] | Potency [5] | activity change, positive = activation [6] 1.95% [at 42.5 µM] | Potency [7] | Potency [8] | outcome [9]

O=[N+]([O-])CCO
inactive: Potency [1] | outcome [2] | outcome [3] | Potency [4] | Potency [5] | activity change, positive = activation [6] 1.1% | Potency [7] | Potency [8] | Potency [10]

O=[N+]([O-])c1cccc(CCl)c1
inactive: Potency [1] | outcome [2] | outcome [3] | Potency [4] | Potency [5] | activity change, positive = activation [6] -0.166% | Potency [7] | Potency [8] | outcome [9] | Potency [10]

COc1cccc(C=O)c1
inactive: Potency [1] | outcome [2] | outcome [3] | Potency [4] | Potency [5] | activity change, positive = activation [6] 0.51% | Potency [7] | Potency [8] | outcome [9] | Potency [10]

Cc1ccc(Cl)c(O)c1
inactive: Potency [1] | outcome [2] | outcome [3] | Potency [4] | Potency [5] | activity change, positive = activation [6] 6.81% [at 42.5 µM] | Potency [7] | Potency [8] | outcome [9] | Potency [10]

COc1cc(CC(C)N)cc(OC)c1OC (stereo unspecified)
inactive: Potency [1] | outcome [2] | outcome [3] | Potency [4] | Potency [5] | activity change, positive = activation [6] 12.1% | Potency [7] | Potency [8] | outcome [9] | Potency [10]

NC(=O)CS(=O)C(c1ccccc1)c1ccccc1 (stereo unspecified)
inactive: Potency [1] | outcome [2] | outcome [3] | Potency [4] | Potency [5] | activity change, positive = activation [6] 9.38% [at 42.5 µM] | Potency [7] | Potency [8] | outcome [9] | Potency [10]

CCCCS(=O)(=O)Cl
inactive: Potency [1] | outcome [2] | outcome [3] | Potency [4] | Potency [5] | activity change, positive = activation [6] -4.82% | Potency [7] | Potency [8] | outcome [9] | Potency [10]

CC[C@@H](CO)NC(=O)[C@@H]1C=C2c3cccc4c3c(cn4C)C[C@H]2N(C)C1
inactive: Potency [1] | outcome [2] | outcome [3] | Potency [4] | Potency [5] | activity change, positive = activation [6] 0.637% [at 42.5 µM] | Potency [7] | Potency [8] | outcome [9] | Potency [10]

O=C(Cl)CCl
inactive: Potency [1] | outcome [2] | outcome [3] | Potency [4] | Potency [7] | Potency [8] | outcome [9]

CCc1cc(OC)c(C[C@H](C)N)cc1OC
inactive: Potency [1] | outcome [2] | outcome [3] | Potency [4] | Potency [7] | Potency [8] | outcome [9] | Potency [10]

NCCOS(=O)(=O)O
inactive: Potency [1] | outcome [2] | outcome [3] | Potency [4] | Potency [7] | Potency [8] | outcome [9]

CC(C)(C1CCC(O)CC1)C1CCC(O)CC1 (stereo unspecified)
inactive: Potency [1] | outcome [2] | outcome [3] | Potency [4] | Potency [7] | Potency [8] | outcome [9] | Potency [10]

ClCCCCl
inactive: Potency [1] | outcome [2] | outcome [3] | Potency [4] | Potency [7] | Potency [8] | outcome [9] | Potency [10]

CCOC(=O)N(C)N=O
inactive: Potency [1] | outcome [2] | outcome [3] | Potency [4] | Potency [5] | activity change, positive = activation [6] -2.98% | Potency [7] | Potency [8] | Potency [10]

COC(=O)c1ccc(CBr)cc1
inactive: Potency [1] | outcome [2] | outcome [3] | Potency [4] | Potency [7] | Potency [8] | outcome [9] | Potency [10]

C=CCC1(C(C)CC)C(=O)NC(=O)NC1=O (stereo unspecified)
inactive: Potency [1] | outcome [2] | outcome [3] | Potency [4] | Potency [7] | Potency [8] | outcome [9] | Potency [10]

Cc1cccc2sc3nncn3c12
inactive: Potency [1] | outcome [2] | outcome [3] | Potency [4] | Potency [7] | Potency [8]

CCN(CCO)CCO
inactive: Potency [1] | outcome [2] | outcome [3] | Potency [4] | Potency [7] | Potency [8] | outcome [9] | Potency [10]

O=C(O)c1c(Cl)ccc2cc(Cl)cnc12
inactive: Potency [1] | outcome [2] | outcome [3] | Potency [4] | Potency [7] | Potency [8] | outcome [9] | Potency [10]

CCOC(=O)c1ncn2c1CN(C)C(=O)c1c(I)cccc1-2
inactive: Potency [1] | outcome [2] | outcome [3] | Potency [4] | Potency [7] | Potency [8] | outcome [9] | Potency [10]

Cc1cc(OC(=O)N(C)C)nn1C(=O)N(C)C
inactive: Potency [1] | outcome [2] | outcome [3] | Potency [4] | Potency [7] | Potency [8] | outcome [9]

C(COCC1CO1)OCC1CO1 (stereo unspecified)
inactive: Potency [1] | outcome [2] | outcome [3] | Potency [4] | Potency [5] | activity change, positive = activation [6] 0.301% | Potency [7] | outcome [9] | Potency [10]

CN(CCO)CCO
inactive: Potency [1] | outcome [2] | outcome [3] | Potency [4] | Potency [7] | Potency [8] | outcome [9]

O=C/C=C/c1ccco1
inactive: Potency [1] | outcome [2] | outcome [3] | Potency [4] | Potency [7] | Potency [8] | outcome [9] | Potency [10]

Source: PubChem BioAssay (Tox21)
